Assay outcomes from PubChem.
In the library only some 5.3% were active in any assay of this set; here they are far more common.
ALOX15B inhib: blocks human 15-lipoxygenase 2 activity; Potency, µM (titrated, usually from 57.1 µM), inactives show top-dose activity change, negative = inhibition, most hits filed as inhibitors; actives 0.56% (n = 110,000); AID 881; purified 15hLO-2, xylenol orange hydroperoxide absorbance; O15296; further: potency means the concentration at half of the fitted maximal effect; nearly all actives have a fitted effect of over 60% in size
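Purified human 15hLO-2 (50 nM final) preincubated with compounds 15 min at room temperature in 25 mM Hepes pH 7.5, 0.01% Triton X-100, then 45 uM arachidonic acid added for 90 min; hydroperoxide detected via ferrous/xylenol orange, 573/405 nm absorbance ratio.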
IMPase inh: IMPase inhibition in cells. inhibition (IP1 accumulation), % at 46.1 µM. 120,000 tested, under 10 active. P97697. CHO-M1 cells, IP1 accumulation, HTRF TR-FRET ratio. AID 901; active means well fitted curve in the direction sought with a large enough effect in the signal ratio, not every such curve was filed as active; inconclusive means small, poorly fitted or top-dose-only effect, or a change in a side signal; inactive means no such curve, though single readings can be large or run the other way; the % refers to the signal ratio;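 further: cells stimulated with carbachol in lithium chloride buffer; plate controls were DMSO basal wells for no effect and reference inhibitor wells for full effect; higher means more IMPase inhibition seen as more IP1 and lower FRET ratio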
Target sequence (P97697 whole entry, looked up): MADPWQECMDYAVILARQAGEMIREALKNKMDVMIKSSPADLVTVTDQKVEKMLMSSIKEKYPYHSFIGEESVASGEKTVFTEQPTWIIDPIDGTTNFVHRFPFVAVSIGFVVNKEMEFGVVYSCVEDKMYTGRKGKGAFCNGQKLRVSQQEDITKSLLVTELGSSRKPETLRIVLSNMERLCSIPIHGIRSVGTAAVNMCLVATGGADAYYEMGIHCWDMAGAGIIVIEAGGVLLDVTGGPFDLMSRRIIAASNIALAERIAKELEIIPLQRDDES
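Elevated IP1 in lysates lowers TR-FRET signal (665/620 ratio and 620 channel reported). Cells were CHO-M1, given carbachol (50 uM as added) plus 50mM LiCl, pH 7.4, 30 min, 37C; compounds titrated up to 46 uM; AC50 by Hill equation.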
IMPase Li inh: cell-permeable IMPase inhibitors with lithium potentiation | actives 0.35% (n = 210,000) | Potency, µM (top dose mostly 59.4 µM), for the others: at the highest dose activity, negative = IMPase inhibition, most hits filed as inhibitors | CHO-M1 cells, IP1 TR-FRET (IP-One), carbachol + lithium;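 further: IP1 builds up when IMPase is blocked and the TR-FRET signal falls; potency means the concentration at half of the fitted maximal effect; plate controls were basal vehicle for no effect and high inhibitor control for full effect; nearly all actives have a fitted effect of over 50% in size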
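CHO-M1, 2000 cells/well, 16–30 h culture; cpd + low Li+, 30 min 37C; lysis with d2-IP1/Eu-anti-IP1 Ab, 10 min RT; TR-FRET 665/620 ratio and 620 channel; AC50 via Hill.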
12-hLO inh: 12-hLO (ALOX12) enzyme inhibition; actives 0.12% (n = 150,000); AID 1452; Potency, µM (titrated, usually from 57.1 µM), inactives show top-dose activity change, negative = inhibition, most hits filed as inhibitors; purified 12-hLO, xylenol orange hydroperoxide absorbance; P18054; further: potency means the concentration at half of the fitted maximal effect; nearly all actives have a fitted effect of over 55% in size
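Lipoxygenase turnover measured by absorbance at 573 and 405 nm after Fe-XO development. Human 12hLO 150 nM, arachidonate 40 uM, pH 7.0 Hepes buffer with detergent; 15 min compound preincubation, 30 min reaction.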
HPGD block: blocks human HPGD enzyme activity; P15428; purified HPGD, NADH fluorescence kinetic, PGE2 substrate; Potency, µM, inactives show at the top dose activity change, negative = inhibition, hits mostly inhibitors; actives 4.3% (n = 150,000); active means well fitted inhibition curve with a large enough effect, not every such curve was filed as active; inconclusive means small, poorly fitted or top-dose-only effect, or another doubt; inactive means no such curve, though single readings can be large or run the other way; further: potency means the concentration at half of the fitted maximal effect
Target sequence (P15428 whole entry, looked up): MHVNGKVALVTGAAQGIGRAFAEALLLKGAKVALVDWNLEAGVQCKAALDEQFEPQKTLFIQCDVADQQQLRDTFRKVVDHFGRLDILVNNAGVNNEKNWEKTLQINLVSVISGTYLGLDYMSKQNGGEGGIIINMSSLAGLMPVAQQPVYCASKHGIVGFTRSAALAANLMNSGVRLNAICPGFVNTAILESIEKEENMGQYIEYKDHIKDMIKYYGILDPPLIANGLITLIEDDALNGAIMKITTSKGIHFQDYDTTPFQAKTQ
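20 nM HPGD preincubated 15 min at room temperature with compound in 50 mM Tris-HCl pH 8, 0.01% Tween 20. Started with 1 mM NAD+ and 30 uM prostaglandin E2; NADH fluorescence (360/450 nm) read 5 times over 30-s intervals, last minus first.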
PNC inhibitor: blocks assembly of the perinucleolar compartment; PC3M PTB-GFP, PNC prevalence imaging, 16 h; stronger effect = lower value; AID 2417; actives 3.1% (n = 140,000); activity change (PNC), negative = inhibition, % at 10 µM;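 active means readout at or below -70, meaning at least 70% loss of cells showing the perinucleolar compartment, a nuclear body marking cancer cells; inconclusive means readout between -30 and a set limit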;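 further: plate controls were DMSO wells for no effect and camptothecin positive control wells for full effect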
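Read-out is percentage of cells bearing a perinucleolar compartment, from automated 20x imaging of fixed, Hoechst-stained PC3M PTB-GFP cells. Cells were seeded 4 h, then exposed 16 h to compound (23 nl of library stock) in duplicate plates.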
* marks the source's active call; other numbers are inactive results; ? = inconclusive; nt = no result shown; [ ] = remark or other dose. Unless noted, the call rests on the fitted dose curve; in most records, active means well fitted curve in the direction sought with a large enough effect; inconclusive means small, poorly fitted or top-dose-only effect, or another doubt; inactive means no such curve, though single readings can be large; an effect the other way counts as inactive or inconclusive. Unless noted, on the % scale 0 is the no-effect control and ±100 the full control effect.

SMILES | ALOX15B inhib | IMPase inh | IMPase Li inh | 12-hLO inh | HPGD block | PNC inhibitor
CCOC(=O)CSc1nnc(CSc2nc3ccccc3c(=O)[nH]2)n1-c1ccccc1 | -4% | 12 | 31%[38.3 µM] | -8% | 4.5µM* | 35
Cc1nnc(NC(=O)C2c3ccccc3Oc3ccccc32)s1 | nt | 7 | 17% | -4% | 22µM* | 205
O=C(O/N=C(\c1ccccc1)c1ccccn1)c1ccc(Cl)c(Cl)c1 | 14% | -4 | 8% | 3% | -24% | -107*
O=C1CC(c2ccco2)CC(O)=C1C=NCCN1CCN(C(=O)Nc2ccc(Cl)cc2)CC1 (stereo not drawn) | nt | nt | 2% | 1% | -4% | -99*
Cc1c(C(=O)N2CCc3ccccc3C2)sc2nc(-c3ccccc3)cn12 | 28% | 9 | 33%[38.3 µM] | -6% | 7.1µM* | 15
CC(=O)OC1CC2C(C)(C)C(O)CC(O)[C@@]2(C)C2CC[C@@]3(C)C(=CC(=O)OC3c3ccoc3)[C@]12C (stereo partly drawn) | -8% | nt | 20% | -4% | 20µM* | nt
CCOc1ccc(OCC)c(Nc2cc(C)nc3ncnn23)c1 | -4% | -3 | 25%[38.3 µM] | -1% | 4.5µM* | -23
N#Cc1cc2ccccc2nc1SCc1ccccn1 | 2% | 2 | -17%[38.3 µM] | -9% | 25µM* | -5
CC1CCC(NC(=O)CN2C(=O)COc3ccc(S(=O)(=O)N4CCCC4)cc32)CC1 (stereo not drawn) | nt | 14 | 2% | 1% | -3% | 57
CCOC(=O)CSc1nnc(CSc2nc3sc4c(c3c(=O)[nH]2)CCC4)n1C | -15% | 10 | -1%[38.3 µM] | -4% | 8.9µM* | -7
O=C(Nc1cccc(OC(F)(F)F)c1)c1ccc(Br)o1 | -12% | -1 | 7%[38.3 µM] | -6% | 25µM* | -22
CC(/C=N/n1cnnc1)=C\c1ccco1 | nt | -5 | 5% | 1% | -14% | -100*
O=c1c2ccccc2c2c(O)nc(-c3ccccc3)n2n1Cc1ccccc1 | -9% | 1 | 9%[38.3 µM] | -2% | -7% | 1
COc1cccc(-c2[nH]nc3c2C(c2ccoc2)C(C#N)=C(N)O3)c1 (stereo not drawn) | -14% | 5 | 12%[38.3 µM] | -4% | 28µM* | -23
CCCc1nnc(NC(=O)CCC(=O)N2CCN(C3c4ccccc4-c4ccccc43)CC2)s1 | nt | -5 | 9% | 0% | -9% | 68
Cc1c(C(=O)N2CCOCC2)sc2nc(-c3ccccc3)cn12 | 1% | 2 | 13%[38.3 µM] | -8% | -9% | 36
COc1ccc(C2=Nn3c(nnc3-c3ccco3)SC2)cc1OC | -20% | 12 | 18%[38.3 µM] | -1% | ? | -7
O=C(COc1cccc(NC(=O)c2cccs2)c1)c1ccc(F)cc1 | nt | nt | 16% | 0% | 16µM* | 32
CCc1nc(SCc2cccnc2)[nH]c(=O)c1C | -1% | 2 | 5%[38.3 µM] | -2% | 25µM* | ?
c1cncc(-c2nn3c(Cn4nnc5ccccc54)nnc3s2)c1 | -7% | -1 | 7%[38.3 µM] | -8% | 13µM* | 14
Cc1cccc(OCc2nnc(SCc3cc(=O)n4cc(Br)ccc4n3)o2)c1 | -2% | -12 | ? | -5% | ? | 12
N#Cc1cc2c(nc1SCC(=O)Nc1nccs1)CCCCC2 | 0% | ? | ? | -3% | ? | ?
C/C(CC1(O)C(=O)N(C)c2ccccc21)=N\O (stereo not drawn) | 7% | 10 | 10%[38.3 µM] | 1% | -13% | 7
Cc1ccc(S(=O)(=O)c2ccc(Cl)cc2)cc1S(=O)(=O)NC(C)C(=O)O (stereo not drawn) | nt | nt | -3% | -4% | 1% | -90*
CC1CN(S(=O)(=O)c2ccc(NC(=O)c3cc(-c4ccccc4O)n[nH]3)cc2)CC(C)O1 (stereo not drawn) | -12% | 15 | 7%[38.3 µM] | -12% | 14µM* | 5
SMILES | ALOX15B inhib | IMPase inh | IMPase Li inh | 12-hLO inh | HPGD block | PNC inhibitor
CC1CCN(S(=O)(=O)c2ccc(NC(=O)CSc3nnnn3C)cc2)CC1 | -5%[11.4 µM] | 3[1.84 µM] | 25%[38.3 µM] | -1% | -5% | ?
COc1ccc2c(c1)c1ncn(CCCN3CCOCC3)c(=O)c1n2C | 8% | -4 | 4%[38.3 µM] | -4% | ? | 7
Nc1nc(CSCc2ccccc2)nc(N2CCOCC2)n1 | -9% | 3 | 27%[38.3 µM] | -5% | -11% | -107*
CCOC(=O)c1ccc(N2CSC3=C(C#N)C(c4cccs4)CC(=O)N3C2)cc1 (stereo not drawn) | -26% | -1 | 8%[38.3 µM] | -12% | -7% | -10
Cc1ccc(C)c(NS(=O)(=O)c2ccc(OCC(=O)NCc3ccco3)cc2)c1 | 8%[2.29 µM] | 0 | 11%[38.3 µM] | 2% | -9% | -90*
CCNC(=S)N/N=C/c1ccc(OCC(=O)Nc2ccc(C)cc2)cc1 | -12% | ? | 28%[38.3 µM] | -4% | -21% | 3
Cc1cc(C)c2c(N)c(S(=O)(=O)Cc3ccccc3)sc2n1 | -5% | 0 | -4%[38.3 µM] | -1% | 22µM* | 3
CSc1nncc(/C(C)=N\Nc2ccccc2)n1 | ? | 4 | 12%[38.3 µM] | -22% | -19% | -26
C=CCn1c(N2CCN(c3ccc(OC)cc3)CC2)nc2c1c(=O)[nH]c(=O)n2C | nt | nt | 1% | nt | nt | nt
CN1c2cccc3cccc(c23)N(C)C1(C)C | 16µM* | 15 | 1%[38.3 µM] | -21% | ? | 40
O=C(COc1ccc(Cl)cc1Cl)NC(=O)N1CCCCC1 | -9% | 1 | 24%[38.3 µM] | -12% | 16µM* | -23
O=c1c(CCc2ccccc2)nc2cnc(N3CCNCC3)nc2n1Cc1ccc(F)cc1 | 5% | nt | 21% | 7% | ? | nt
COC(=O)c1sc(=S)n(-c2cc(F)ccc2F)c1N | -9% | 8 | -8%[38.3 µM] | 0% | 28µM* | 61
CCOC(=O)c1sc2nc(NC(=O)C3CC3)sc2c1C | -2% | -1 | 13µM* | -9% | ? | 62
O=C(c1ccc(Br)s1)N1CCCC1 | 4% | 6 | 11%[38.3 µM] | -1% | 14µM* | ?
Cc1ccccc1C(=O)NN(C)c1nc2ccccc2nc1C(F)(F)F | nt | 3 | 5.6µM* | 9% | -21% | 31
Cn1c(-c2ccc(C=O)s2)nc2c3ccccc3c3ccccc3c21 | -2% | -8 | 13µM* | -6% | ? | 24
N#Cc1ccccc1OCC(O)CNCCNC(=O)Nc1ccccc1 (stereo not drawn) | nt | nt | 4% | nt | nt | nt
COc1ccc(NC(=O)CSc2nncn2C)cc1OC | nt | 16 | 6% | -1% | -8% | 60
Cc1c(NC(=S)N/N=C/C=C/c2ccc([N+](=O)[O-])cc2)c(=O)n(-c2ccccc2)n1C | nt | nt | -3% | 1% | -14% | -109*
Cc1cc(C)c(S(=O)(=O)N(CC(=O)NCc2cccnc2)C2CCCCC2)c(C)c1 | 6% | -1 | 41%[38.3 µM] | -13% | -8% | -88*
CSc1nc2ccccc2s1 | nt | nt | -1% | -1% | -9% | -27
S=c1[nH]nc(CCc2ccccc2)n1-c1ccccc1 | nt | nt | 2% | -2% | 16µM* | 7
N#Cc1c(N)n[nH]c1-c1cc2c([nH]1)CCCC2 | nt | 9 | -5% | -11% | -20% | -100*
CCOC(=O)CNC(=O)CSc1ncnc2c1nnn2-c1ccc(F)cc1 | nt | -2 | 7% | 4% | -14% | -100*
COc1ccc(Cc2ccccc2C(=O)O)c2ccccc12 | -6%[11.4 µM] | nt | 9% | 3%[11.4 µM] | -3% | nt
